Assay outcomes as filed in PubChem BioAssay.
An excerpt weighted towards active compounds, which were near 5.7% of everything screened.
DAX1 inh-1: inhibits human nuclear receptor DAX1; P51843; HEK293 Gal4-DAX1 luciferase reporter, luminescence; inhibition, % at 6.75 µM; 340,000 compounds, 0.99% hits; AID 504766;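 active means inhibition above the mean over all tested compounds plus 3 SD, cut at about 4.2% in these data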;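 further: 0% = DAX1-transfected cells with DMSO and 100% = empty-vector control cells with DMSO; inhibition shows as a rise in luminescence from relieved DAX1 repression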
hcDAF12 agonist: activates DAF-12 receptor from parasite H. contortus; HEK293 hcDAF-12 lit1-tk-luc reporter, luminescence; 0% DMSO, 100% Δ7-dafachronic acid; activation, % at 6.8 µM; 370,000 compounds, 1.4% hits; AID 652067;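 active means activation above the mean of all tested compounds plus 3 SD, cut at about 5.5% in these data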;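 further: 100% = response to 3 µM Δ7-dafachronic acid high control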
ssDAF-12 act: S. stercoralis DAF-12 activation, primary screen. HEK293 ssDAF-12/GRIP1 lit1-tk-luc reporter, luminescence; % of 3 µM dafachronic acid response. activation, % at 6.8 µM. 370,000 compounds, 1% hits. AID 652126;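 active means activation above the mean over all tested compounds plus 3 SD, cut at about 0.9% in these data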;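 further: 0% = DMSO-only wells and 100% = 3 µM delta7-dafachronic acid wells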
AHR act: human AHR activation; P35869; AHR-responsive luciferase reporter cells, luminescence; activation, % at 5 µM; 320,000 compounds, 2.5% hits; AID 2796; in the data active means activation above about 47%;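 further: 0% = vehicle wells and 100% = reference agonist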
DAX1 inh-2: DAX1 (NR0B1) inhibition, primary screen; 370,000 compounds, 1.1% hits; HEK293T StAR-luciferase reporter, SF-1/DAX-1 repression relief; inhibition, % at 6.8 µM;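 active means inhibition above the mean over all tested compounds plus 3 SD, cut at about 3.6% in these data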;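 further: 0% = DAX-1 cells with DMSO and 100% = cells lacking DAX-1 with DMSO; higher inhibition means more luminescence from relief of DAX-1 repression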
hgDAF12 agonist: hgDAF-12 agonism, primary luciferase screen. HEK293 GAL4-hgDAF12 UAS-luciferase reporter, agonist luminescence; normalized to butyrate control. AID 687014. activation, % at 6.8 µM. 370,000 compounds, 1.8% hits;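 active means activation above a cutoff set at the mean of all screened compounds plus 3 SD, cut at about 10% in these data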;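 further: 0% = DMSO wells and 100% = sodium butyrate wells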
* marks the source's active call; other numbers are inactive results; x = not tested or not shown.

SMILES	DAX1 inh-1	hcDAF12 agonist	ssDAF-12 act	AHR act	DAX1 inh-2	hgDAF12 agonist
COC(=O)c1ccc(/C=C/c2c(-c3ccsc3)sc3ccccc23)cc1	0	-1	-1	24	0	2
O=C(COC(=O)C1CC1)c1c[nH]c2ccccc12	2	6.2*	1.1*	14	1	7
CCOC(=O)[C@]12CCCC3=C1N(CCC3)C(=O)[C@@H](CC(=O)N1CCN(C(=O)C3CC3)CC1)C2	x	0	-1	x	1	-1
O=C(CC12CC3CC(CC(C3)C1)C2)NC(=S)N1CCCCC1	1	-1	1.2*	1	0	0
Cc1ncoc1C(=O)Nc1ccc2c(c1)OCCO2	0	0	-1	21	0	-2
CCC(CC)C(=O)c1c[nH]c(C(=O)N2CCN(c3ccccc3)CC2)c1	0	2	-2	8	0	-1
O=c1c(-c2ccco2)[n+]([O-])c2ccccc2n1OCc1ccccc1	-1	-2	-1	61*	1	-1
CC(C)(C)CC(=O)Nc1nnc(SCC(=O)N2CCCCC2)s1	-1	-1	-1	0	0	1
COCc1c(C(=O)Nc2ccc(Cl)cc2F)oc2ccccc12	4	5	-1	71*	0	3
CN(C)c1ccc(C(=O)Nc2ccc(CN3CCS(=O)(=O)CC3)cc2)cc1	1	0	-2	-1	1	4
CC(=O)Nc1ccc(C(=O)NN2C(=O)NC3(CCCCC3)C2=O)cc1	1	-1	-1	-1	-1	0
O=C(CSc1nnc(-c2cccs2)o1)N1CCCCC1	1	2	0	3	3	12*
COc1ccc(NC(=O)c2c(C)noc2C(C)C)cc1S(=O)(=O)N1CCCCC1	0	-2	-1	0	-2	-1
O=C(Nc1ccc2c(c1)CCC2)C1CCCN(c2ncccn2)C1 (stereo not drawn)	1	2	-1	3	2	11*
CCOC(=O)c1nn(-c2ccc3c(c2)CCN3C(C)=O)cc1O	-1	5	0	1	3.9*	8
O=C(NCCCn1ccnc1)c1ccccc1Cl	0	-1	-1	4	0	0
COc1ccc(OC)c(/C=N/NC(=O)c2cnccn2)c1	4.4*	1	-1	17	0	1
COc1cccc(/C=N/n2c(C)nc3ccccc3c2=O)c1O	5.5*	0	-1	3	1	1
C/C(Cl)=C\Cn1c(N2CCCC2)nc2c1c(=O)n(C)c(=O)n2C	-1	-1	-1	5	0	0
O=[N+]([O-])c1ccc(Nc2nc(NCCO)nc(N3CCCC3)n2)cc1	-1	-2	-2	18	-1	-1
Cc1ccc(NC(=O)Nc2cnccn2)cc1	2	0	0	11	4.3*	8
COc1cccc2sc3cc(C#CC4(O)CCCCC4)ccc3c(=O)c12	1	2	1	0	2	10*
COC(=O)c1ccc2nc(-c3cccc(Cl)c3)c(Cc3ccsc3)n2c1	x	1	-1	x	1	4
COCCNC(=O)c1cn(C)c2ccc(S(=O)(=O)N(C)C3CCCCC3)cc2c1=O	6.5*	-1	-1	1	0	-2
O=C(C[C@H]1CC[C@@H](NC(=O)Nc2ccc3c(c2)OCO3)[C@@H](CO)O1)NCc1ccccc1	x	2	-1	x	1	-2
SMILES	DAX1 inh-1	hcDAF12 agonist	ssDAF-12 act	AHR act	DAX1 inh-2	hgDAF12 agonist
CCOc1ccc(C(=O)NCC(=O)OCc2nnc(-c3ccccc3)o2)cc1OCC	1	0	-1	8	4.2*	-2
Cc1ccc(C(=O)CSc2n[nH]c(C)n2)cc1	0	1	-1	2	0	1
Cc1cc(C)nc(N/N=C/c2ccc(N3CCOCC3)cc2)n1	-1	-2	0	12	0	-2
O=S(=O)(/N=C/c1c(O)ccc2ccccc12)c1cccs1	x	5	-1	14	0	-1
O=C(Nc1c(C(=O)c2ccccc2)oc2ccccc12)c1cc(-c2ccccc2O)n[nH]1	-1	-1	-1	68*	0	-3
Oc1ccc2ccccc2c1C=Nc1ccc(Cl)cn1	0	2	1.3*	19	-1	1
